The source of these data is PubChem BioAssay (Tox21).

The nature of experiment [1]: qHTS assay to identify small molecule agonists of H2AX (AID 1224845; active = well fitted activation curve with a large enough effect in the signal ratio in the repeat runs, not every such curve was filed as active; the % refers to the signal ratio). The method in brief: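 Phospho-H2AX Ser139 measured by HTRF (ex 320 nm; em 665 and 620 nm) after 24 hr antibody incubation. Compounds, 15 concentrations, 0.76% DMSO, were applied to CHO-K1 cells for 3hr at 37C before lysis.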
Experiment [2] is described as follows: qHTS assay to identify small molecule agonists of the hypoxia (HIF-1) signaling pathway (AID 1224846; active = well fitted activation curve with a large enough effect in the signal ratio in the repeat runs, not every such curve was filed as active; the % refers to the signal ratio). Put shortly: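 Beta-lactamase FRET read-out (CCF4-AM substrate) from ME-180 cells carrying an HRE-driven bla reporter, after 17 hrs compound exposure at 37C/5% CO2. Cells were seeded at 2,000 per well in 0.5% dialyzed FBS medium and preincubated 5 hrs.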
The nature of experiment [3]: qHTS assay to identify small molecule agonists of H2AX - cell viability counter screen (AID 1224847; calls by dose curve; note: nearly all actives have a fitted effect of over 30% in size; note: potency is the fitted concentration of half-maximal effect). The method in brief: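 Quantitative HTS viability measurement: CHO-K1 wild-type cells in serum (10% FBS) medium, short 3 hr drug exposure at 37C with 0.76% DMSO, CellTiter-Glo luminescent detection.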
Experiment [4] is described as follows: qHTS assay to identify small molecule antagonists of the estrogen related receptor (ERR) signaling pathway from Tox21 library (AID 1224848). Note: nearly all actives have a fitted effect of over 50% in size. Note: potency is the fitted concentration of half-maximal effect. The method in brief:
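ERR cell line, 2,000 cells/well. 6 h settle, then compound (DMSO) added; 18 h at 37 C; ONE-Glo luminescence after 30 min RT.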

Experiment [5] is described as follows: qHTS assay to identify small molecule agonists of the estrogen related receptor (ERR) signaling pathway from Tox21 library (AID 1224849; calls by dose curve; note: nearly all actives have a fitted effect of over 15% in size). Particulars: ERR reporter cell line, ONE-Glo luciferase, 18 h; at 92.4 µM (top of the series) unless noted. Put shortly:
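Luminescence readout (ONE-Glo, 30 min RT) after 18 h compound exposure at 37 C of NTP-supplied ERR reporter cells; cells were plated 6 h before compound addition by pin tool.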

The nature of experiment [6]: qHTS RealTime-Glo MT Cell Viability Assay in HepG2 cells - 24 hour (AID 1224867). Note: nearly all actives have a fitted effect of over 50% in size. The method in brief:
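Tox21 10K library screened in qHTS format on HepG2 cells carrying RealTime-Glo reagents. Compounds were added after a 5 h preincubation, and the luminescent signal from continuous culture was measured repeatedly during 40 h treatment.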

Experiment [7] can be described thus: qHTS RealTime-Glo MT Cell Viability Assay in HEK293 cells - 32 hour (AID 1224868). Note: nearly all actives have a fitted effect of over 50% in size. Note: potency is the fitted concentration of half-maximal effect. The method in brief:
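Luminescence generated by NanoLuc from substrate produced by living HEK293 cells served as the viability signal. Each value reflects the reading at its stated time point during continuous 40 h compound exposure at 37 C.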

The nature of experiment [8]: A CellTox Green Cytotoxicity Assay to monitor cytotoxicity in HEK293 cells - 0 hour (AID 1224869). Note: nearly all actives have a fitted effect of over 50% in size. The method in brief: (§1)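 Read-out: fluorescence of a cell-impermeant cyanine dye staining DNA of dead cells, proportional to cytotoxicity. HEK293, 600 cells/well with reagent, compound (23 nL DMSO) added after 5 h; reads at 0, 8, 16, 24, 32, 40 h.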
Experiment [9] is described as follows: qHTS RealTime-Glo MT Cell Viability Assay in HepG2 cells - 40 hour (AID 1224870). Note: nearly all actives have a fitted effect of over 50% in size. Put shortly: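 Real-time viability: cells seeded at 600 per well together with NanoLuc and cell-permeant prosubstrate, compounds added after 5 h incubation. Luminescence tracked at 0, 8, 16, 24, 32 and 40 h of exposure.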
Experiment [10] is described as follows: A CellTox Green Cytotoxicity Assay to monitor cytotoxicity in HEK293 cells - 40 hour (AID 1224871). Note: nearly all actives have a fitted effect of over 45% in size. Put shortly:
as §1

Structures are written as SMILES. Values without a mark were called inactive. Results filed as inconclusive are left out. The source made the active and inactive calls. Unless noted, calls come from the whole dose curve; as a rule, active = well fitted curve in the direction sought with a large enough effect in the repeat runs; inconclusive = weak or mixed curves; inactive = no such curve, though single readings can be large; an effect the other way counts as inactive or inconclusive.
% is set by controls: 0 for no effect and ±100 for the full control effect.

Regarding `C=CC/C=C/C/C=C/C/C=C/C`, the Potency entry in [1], in experiment [3], in experiment [4], in experiment [6], in experiment [7] and in experiment [8] was “inactive” each time. Besides, the Potency result in [9] and in experiment [10] was “inactive” in each case. Further, the compound was called inactive in experiment [2]. The activity change, positive = activation in [5] was 3.56%.
As for `CO[Si](CCCNCCNCCN)(OC)OC`, the Potency result in experiment [1], in experiment [3], in experiment [4], in [6], in [7] and in experiment [8] was “inactive” each time. In addition, the Potency result in experiment [9] and in [10] was “inactive” each time. The compound was called inactive in experiment [2]. The activity change, positive = activation in experiment [5] is 2.38%.
As for `CCc1c(Br)c(Br)c(Br)c(Br)c1Br`, the Potency result in experiment [1], in experiment [3], in [4], in experiment [6], in [7] and in experiment [8] was “inactive” throughout. In addition, the Potency entry in [9] is “inactive”. Also, the compound was classed as inactive in experiment [2]. In experiment [5], the activity change, positive = activation was -5.33%.
Regarding `CCO[Si](C)(C)OCC`, the Potency result in [1], in [3], in [4], in experiment [6], in experiment [7] and in experiment [8] was “inactive” throughout. Besides, the Potency result in experiment [9] was “inactive”. Also, the compound was classed as inactive in experiment [2]. Further, the activity change, positive = activation in [5] was -0.643%.
Consider `C(=C/c1ccccc1)/c1ccccc1`, for which the Potency entry in experiment [1], in experiment [3], in experiment [4], in experiment [6], in experiment [7] and in experiment [8] was “inactive” throughout. Besides, the Potency result in [9] was “inactive”. Further, the outcome in experiment [2] was inactive. Further, the activity change, positive = activation in experiment [5] was 2.16%.
Turning to `Cc1cccc(N(C)C)c1`, the Potency entry in experiment [1], in experiment [3], in experiment [4], in [6], in [7] and in experiment [8] was “inactive” each time. In addition, the Potency result in experiment [9] is “inactive”. In experiment [2], the outcome was inactive. Moreover, in experiment [5], the activity change, positive = activation is -0.051%.
For `NC(=O)c1ccccc1N`, the Potency entry in experiment [1], in experiment [3], in experiment [4], in [6], in experiment [7] and in experiment [8] was “inactive” each time. Further, the Potency entry in [9] and in [10] was “inactive” each time. Further, the compound was classed as inactive in experiment [2]. Also, in experiment [5], the activity change, positive = activation was -2.02%.
On to `CCN(CC)c1cccc(C)c1`, for which the Potency entry in [1], in [3], in experiment [4], in experiment [6], in experiment [7] and in [8] was “inactive” each time. Also, the Potency result in experiment [9] and in experiment [10] was “inactive” in each case. Moreover, the compound was called inactive in experiment [2]. The activity change, positive = activation in experiment [5] is 9.53%.
As for `C#CC(O)CCC` (stereo not drawn), the Potency result in [1], in experiment [3], in [4], in [6], in [7] and in experiment [8] was “inactive” each time. In addition, the Potency entry in experiment [9] and in experiment [10] was “inactive” throughout. Further, the compound was classed as inactive in experiment [2]. Further, the activity change, positive = activation in [5] was 6.08%.
`Cc1ccc(O)cn1`: the Potency entry in experiment [1], in experiment [3], in [4], in [6], in experiment [7] and in experiment [8] was “inactive” throughout. Further, the Potency result in experiment [9] and in [10] was “inactive” each time. Also, in experiment [2], the result was inactive. In addition, in experiment [5], the activity change, positive = activation was 9.23%.
In the case of `O=c1cccc[nH]1`, the Potency entry in experiment [1], in experiment [3], in experiment [4], in experiment [6], in [7] and in experiment [8] was “inactive” throughout. Besides, the Potency entry in [9] and in [10] was “inactive” in each case. The compound was classed as inactive in experiment [2]. Besides, the activity change, positive = activation in experiment [5] is 0.143%.
Consider `CCc1cccc(CC)c1N(COC)C(=O)CS(=O)(=O)O`, for which the Potency entry in [1], in experiment [3], in experiment [4], in [6], in [7] and in [8] was “inactive” throughout. The Potency result in [9] and in [10] was “inactive” in each case. In [2], the compound was classed as inactive. In addition, in experiment [5], the activity change, positive = activation is -4.79%.
In the case of `CCCCCCCCCCCCCOP(=O)(O)O`, the Potency entry in experiment [1], in experiment [3], in [4], in experiment [6], in [7] and in experiment [8] was “inactive” in each case. The Potency entry in experiment [9] and in [10] was “inactive” each time. The compound was classed as inactive in [2]. The activity change, positive = activation in [5] was -2%.
As for `O=C(O)CC(=O)O`, the Potency result in experiment [1], in [3], in experiment [6], in experiment [7], in [8] and in experiment [9] was “inactive” throughout. The call in [2] was inactive.
Turning to `COc1nccnc1CC(C)C`, the Potency result in experiment [1], in experiment [3], in experiment [4], in experiment [6], in experiment [8] and in [9] was “inactive” each time. Besides, the Potency result in [10] is “inactive”. Besides, in experiment [2], the outcome was inactive. Also, in experiment [5], the activity change, positive = activation is 0.914%.
For the compound `CCC(C)C(=O)OC` (stereo not drawn), the Potency entry in experiment [1], in experiment [3], in experiment [4], in experiment [6] and in experiment [8] was “inactive” in each case. Also, the call in experiment [2] was inactive. In addition, the activity change, positive = activation in experiment [5] was -4.99%.
Turning to `CC1(C)C(=O)N(CO)C(=O)N1CO`, the Potency result in experiment [1], in experiment [3], in [6], in experiment [7], in experiment [8] and in experiment [9] was “inactive” in each case. Further, the compound was called inactive in experiment [2].
For the compound `OCCCS`, the Potency result in [1], in experiment [3], in [6], in experiment [7], in experiment [8] and in [9] was “inactive” in each case. Moreover, the compound was called inactive in experiment [2].
For `NCCCCCCNCCCCCCN`, the Potency result in experiment [1], in [3], in [4], in experiment [6], in experiment [8] and in experiment [9] was “inactive” throughout. Further, in experiment [10], the Potency entry was “inactive”. Also, the result in experiment [2] was inactive. The activity change, positive = activation in [5] was -13.7%.
Turning to `C[C@]12CC[C@H]3C(=CCc4cc(O)ccc43)[C@@H]1CCC2=O`, the Potency entry in experiment [1], in experiment [8], in experiment [9] and in [10] was “inactive” in each case. Also, the outcome in experiment [2] was inactive. The Potency in experiment [3] was 101 µM (active); in [4], 61.1 µM (active); in experiment [7], 49 µM (active). Also, the activity change, positive = activation in [5] is -51.5%.
Turning to `Clc1cc(Cl)c(-c2c(Cl)c(Cl)cc(Cl)c2Cl)cc1Cl`, the Potency entry in experiment [1], in experiment [3], in experiment [4], in experiment [6], in [8] and in [10] was “inactive” in each case. The outcome in experiment [2] was inactive. Moreover, the activity change, positive = activation in [5] is 21.1% [at 42.5 µM].
With `CC(C)(C)c1n[nH]c(=O)n(N)c1=O`, the Potency entry in [1], in experiment [3], in [4], in [6], in experiment [8] and in experiment [9] was “inactive” throughout. Moreover, the Potency result in experiment [10] was “inactive”. The compound was classed as inactive in [2]. Further, the activity change, positive = activation in [5] is -7.06%.
As for `CCCCCCCC(=O)OCC`, the Potency entry in experiment [1], in experiment [3], in [4], in experiment [6], in experiment [7] and in experiment [8] was “inactive” in each case. Also, in [10], the Potency result is “inactive”. Besides, in experiment [2], the result was inactive. For the same compound, the activity change, positive = activation in experiment [5] was 0.783%.
For the compound `C/C=C/CO`, the Potency result in experiment [1], in [3], in experiment [6], in experiment [7], in [8] and in experiment [9] was “inactive” each time. In experiment [2], the call was inactive.
Regarding `CC(C)c1ccccc1N`, the Potency result in [1], in [3], in experiment [4], in experiment [6], in [8] and in experiment [9] was “inactive” in each case. Moreover, the Potency entry in [10] was “inactive”. Further, in experiment [2], the compound was classed as inactive. Besides, the activity change, positive = activation in [5] is 3.39%.
